HPGD inh = blocks human HPGD enzyme activity. P15428. purified HPGD, NADH fluorescence kinetic, PGE2 substrate. Potency, µM, without a hit: at the highest dose activity change, negative = inhibition, usual class: inhibitors. 4.3% of 150,000 active; note: potency is the fitted concentration of half-maximal effect; % is set by controls: 0 for no effect and ±100 for the full control effect
Target sequence (P15428 whole entry, looked up): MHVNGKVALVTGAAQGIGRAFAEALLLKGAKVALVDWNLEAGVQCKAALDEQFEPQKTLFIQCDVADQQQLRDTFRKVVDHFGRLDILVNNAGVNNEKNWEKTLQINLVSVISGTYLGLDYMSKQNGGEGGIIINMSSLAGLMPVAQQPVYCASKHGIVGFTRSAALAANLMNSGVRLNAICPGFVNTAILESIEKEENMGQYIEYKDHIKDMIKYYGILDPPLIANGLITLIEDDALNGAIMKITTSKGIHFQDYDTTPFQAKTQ
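20 nM HPGD preincubated 15 min at room temperature with compound in 50 mM Tris-HCl pH 8, 0.01% Tween 20. Started with 1 mM NAD+ and 30 uM prostaglandin E2; NADH fluorescence (360/450 nm) read 5 times over 30-s intervals, last minus first.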
HttQ103 aggreg = inhibitors of mutant huntingtin aggregate formation in PC12 cells; PC12 HttQ103-GFP aggregates, Acumen cytometry, 40 h; Potency, µM (highest dose often 46.1 µM), inactives show at the highest dose activity change, negative = inhibition, actives largely listed as inhibitors; 1.1% of 220,000 active; active = well fitted curve in the direction sought with a large enough effect; inconclusive = small, poorly fitted or top-dose-only effect, or another doubt; inactive = no such curve, though single readings can be large; an effect the other way counts as inactive or inconclusive; note: potency is the fitted concentration of half-maximal effect; % is set by controls: 0 for no effect and ±100 for the full control effect; nearly all actives have a fitted effect of over 60% in size
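Quantitative HTS on tebufenozide-induced (100 nM) PC12 cells stably expressing polyQ103 Huntingtin exon 1–GFP. Reduction of bright GFP aggregates, detected by laser scanning cytometry after lysis, identified actives across the titration.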
GoLoco inh red = blocks human Gai1 binding to RGS12 GoLoco peptide, red readout; Gai1:RGS12 GoLoco peptide FP, rhodamine, 10 min; AID 880; 0.44% of 230,000 active; Potency, µM (series often up to 61.6 µM), for inactives: top-dose activity, negative = inhibition, usual class: inhibitors; P63096; active = well fitted inhibition curve with a large enough effect, not every such curve was filed as active; inactive = no such curve, though single readings can be large or run the other way; note: potency is the fitted concentration of half-maximal effect; % is set by controls: 0 for no effect and ±100 for the full control effect; nearly all actives have a fitted effect of over 30% in size
Target sequence (P63096 whole entry, looked up): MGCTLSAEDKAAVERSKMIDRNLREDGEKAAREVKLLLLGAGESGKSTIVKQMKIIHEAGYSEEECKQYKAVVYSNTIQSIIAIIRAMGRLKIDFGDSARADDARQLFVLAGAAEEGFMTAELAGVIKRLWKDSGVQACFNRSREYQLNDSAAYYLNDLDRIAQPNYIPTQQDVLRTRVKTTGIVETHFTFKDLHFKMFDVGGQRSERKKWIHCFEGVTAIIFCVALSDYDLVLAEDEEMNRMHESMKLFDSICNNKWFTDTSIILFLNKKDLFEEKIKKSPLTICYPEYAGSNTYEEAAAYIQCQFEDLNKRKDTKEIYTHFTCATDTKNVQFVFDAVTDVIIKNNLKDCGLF
PNC inhibitor = perinucleolar compartment assembly inhibition; 3.1% of 140,000 active; PC3M PTB-GFP, PNC prevalence imaging, 16 h; active compounds read low; activity change (PNC), negative = inhibition, % at 10 µM;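 active = readout at or below -70, meaning at least 70% loss of cells showing the perinucleolar compartment, a nuclear body marking cancer cells; inconclusive = readout between -30 and a set limit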;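 note: plate controls were DMSO wells for no effect and camptothecin positive control wells for full effect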
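Read-out is percentage of cells bearing a perinucleolar compartment, from automated 20x imaging of fixed, Hoechst-stained PC3M PTB-GFP cells. Cells were seeded 4 h, then exposed 16 h to compound (23 nl of library stock) in duplicate plates.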
ALDH1A1 inh = ALDH1A1 (human) enzyme inhibition; Purified ALDH1A1, NADH fluorescence, propionaldehyde substrate; Potency, µM (highest dose often 75.3 µM), for inactives: at the highest dose activity, negative = inhibition, most hits filed as inhibitors; 7.3% of 220,000 active;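 note: potency is the fitted concentration of half-maximal effect; plate controls were no enzyme wells and a reference inhibitor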
HTT ATP protect = protects HTT-Q103 PC12 cells, measured by ATP; AID 1471; Potency, µM (titrated, usually from 56.4 µM), for inactives: cytoprotection (ATP increase), hits mostly activators; PC12 HTT-Q103 induced, cytoprotection, ATP luminescence, 40 h; 0.14% of 230,000 active; active = well fitted curve in the direction sought with a large enough effect; inconclusive = small, poorly fitted or top-dose-only effect, or another doubt; inactive = no such curve, though single readings can be large; an effect the other way counts as inactive or inconclusive; note: potency is the fitted concentration of half-maximal effect; % of control where 0% means no effect; nearly all actives have a fitted effect of over 45% in size
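Compounds added alongside 100 nM tebufenozide, which induces toxic Q103 huntingtin exon 1-GFP in stable PC12 cells; surviving cells quantified by luminescent ATP measurement. Medium: phenol red-free DMEM, 5% equine and 5% calf serum.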
Active calls of the source: *; ? = inconclusive; / = no result shown; [ ] = another dose, or the depositor's remark. Most compounds without a hit are left out; they make up all but 11% or so of the library. Unless noted, calls come from the whole dose curve; as a rule, active = well fitted inhibition curve with a large enough effect (not every such curve was filed as active); inconclusive = small, poorly fitted or top-dose-only effect, or another doubt; inactive = no such curve, though single readings can be large or run the other way.

SMILES	HPGD inh	HttQ103 aggreg	GoLoco inh red	PNC inhibitor	ALDH1A1 inh	HTT ATP protect
CCOC(=O)/C(=C\c1cccnc1)C(=O)c1cc(C(C)=O)c(Nc2ccccc2)s1	20µM*	?	5.6%	-111.4*	?	-34.5%
C=C(C)C(=O)/C=C/c1ccc(C(F)(F)F)cc1	-4.5%	/	0.5%	/	10.1%	/
C=CCn1c(COc2ccccc2)nnc1SCC(=O)N/N=C/c1cc(Cl)ccc1O	-23.9%	7.94µM*	9.1%	14.4	0.8%	-35.7%
CCOCCCNC(=O)/C(C#N)=C/c1ccc([N+](=O)[O-])o1	/	-34.3%[9.22 µM]	35.0%	/	3.98µM*	-17.4%[10 µM]
COc1cc(NC(=S)Nc2cccnc2)cc(OC)c1	28.2µM*	-6.7%	3.7%	?	31.6µM*	2.0%[10 µM]
O=S(=O)(Nc1ccc(S(=O)(=O)N2CCOCC2)cc1)c1ccccc1	2.0%	-0.1%	8.1%	-10.0	5.2%	-0.2%
CN(CC(=O)Nc1cc([N+](=O)[O-])ccc1Cl)Cc1ccc(Br)cc1	-10.7%	-28.0%	-27.0%	?	10µM*	11.1%[10 µM]
Cn1c(=O)c(-c2cccs2)nc2cnc(OCc3ccccc3)nc21	/	/	-0.5%	/	?	-5.0%
N=C1[C@@H](O)[C@]2(I)c3ccccc3N3C(=N)[C@H](O)[C@@H]4c5ccccc5N1[C@@H]4[C@@H]32	3.98µM*	/	2.24µM*	/	-4.0%[13.5 µM]	5.0%[10 µM]
COc1ccc(OC)c(-c2cc(C(=O)NCc3cccs3)no2)c1	?	-4.9%	4.7%	2.9	?	?
CN1CC2([N+](=O)[O-])CC=C(Oc3ccccc3)C([N+](=O)[O-])(C1)C2 (stereo not drawn)	-14.0%	-10.5%	-10.1%	-20.0	2.82µM*	-12.3%
N#CC(=C=[N-])c1nc2ccccc2nc1-[n+]1cccc(NC(=O)c2cccs2)c1	/	2.8%[9.22 µM]	23.6%	/	-1.6%	1.4%[10 µM]
CC(=O)O[C@@H](C)C#C[Si](C)(C)c1ccccc1	-1.0%	/	-3.5%	/	5.2%	20.8%
COC(=O)C(O)C1C(C)(C)C(OC(C)=O)C2CC3=C4CC(=O)OC(c5ccoc5)[C@]4(C)CCC3[C@@]1(C)C2=O (stereo partly drawn)	-5.8%	/	0.8%	/	-0.4%	?
CCC(C)Sc1nc2c(c(=O)[nH]c(=O)n2C)n1Cc1ccccc1Cl (stereo not drawn)	-6.9%	?	-2.1%	1.9	1.26µM*	16.6%
CC(C)(C)C(=O)NC(=S)NCCc1ccccc1	-9.5%	4.4%	5.4%	-3.1	28.2µM*	-26.9%
O=C(CSc1nnc(-c2ccc3c(c2)OCCO3)o1)N1CCCC1	-25.3%	-10.1%	8.0%	-22.2	25.1µM*	-39.3%
COc1cc(NC(=O)C2CCCO2)c(OC)cc1Cl (stereo not drawn)	-3.3%	2.2%	3.8%	?	0.5%	-1.8%[10 µM]
CCSCc1nnc(SCC(=O)Nc2ccc(F)cc2)n1CC	/	6.3%	5.8%	/	?	-11.3%[10 µM]
Cc1c([N+](=O)[O-])c2ccc(O)cc2n1-c1ccccc1	/	?	0.4%	/	12.8%	23.0%[10 µM]
O=C1CC(N2CCN(c3ccccn3)CC2)C(=O)N1c1ccc(Cl)cc1 (stereo not drawn)	/	-10.0%[9.22 µM]	13.8%	/	25.1µM*	-13.9%[10 µM]
COc1ccc(COC(=O)N/N=C2/C[C@@H](O)[C@@H](O)[C@@H]3[C@@H]4C(=O)N(C[C@@H]5CCCO5)C(=O)[C@H]4CC[C@@H]23)cc1	/	/	/	/	-8.7%[13.5 µM]	?
O=C(COC(=O)CN1C(=O)c2ccccc2C1=O)Nc1ccc(S(=O)(=O)N2CCCC2)cc1	-1.9%	-3.9%[9.22 µM]	6.0%	-3.7	?	-10.7%
O=C1OC2(c3ccc(O)cc3Oc3cc(O)ccc32)c2ccccc21	-20.7%	/	0.794µM*	/	2.3%	-45.4%
C[C@H]1[C@H]2CC[C@H]3C4CC=C5C[C@@H](N(C)C)CC[C@]5(C)C4CC[C@]23CN1C (stereo partly drawn)	-4.0%	/	2.9%	/	7.8%	1.5%[1.9 µM]
SMILES	HPGD inh	HttQ103 aggreg	GoLoco inh red	PNC inhibitor	ALDH1A1 inh	HTT ATP protect
CC(=O)Nc1nc2c(c3c1c(=O)oc1ccccc13)CC(C)CC2 (stereo not drawn)	?	-6.8%	6.7%	-100.0*	?	0.4%[10 µM]
CCCc1nc2ccc(NC(=O)c3ccco3)cc2c(=O)n1Cc1ccccc1Cl	-18.6%	3.8%	10.0%	-100.0*	-0.3%	-3.8%[10 µM]
Nc1c(OCC(=O)O)ccc2cc(S(=O)(=O)O)ccc12	-14.8%	/	5.4%[14.2 µM]	/	-0.7%[13.5 µM]	-11.9%[10 µM]
CC(C)CCn1c(O)c(N=NC(=O)Cn2ccc(C(F)(F)F)n2)c2ccccc21	-5.5%	-0.2%	-0.6%	13.2	-0.7%	39.5%[10 µM]
CN(C)c1ccc(N=Cc2nc(-c3ccccc3)oc2OC(=O)c2cccc(Br)c2)cc1	?	2.8%	13.3%	22.4	?	15.8%[10 µM]
CCN(CC)C(=O)c1cccc2c1C(=O)c1ccccc1-2	-5.4%	-5.6%	-3.2%	?	-2.8%	21.0%[10 µM]
COc1ccc2[nH]cc(CCNc3nc(-c4c(C)noc4C)nc4ccccc34)c2c1	/	/	-2.5%	/	?	-188.9%
O=C(COc1ccccc1)NCC(=O)N/N=C/c1ccco1	?	-1.3%	4.6%	-121.5*	11.9µM*	-4.3%[10 µM]
O=C(CC1SC(=Nc2ccccc2)N(Cc2ccccn2)C1=O)Nc1ccc(Br)cc1 (stereo not drawn)	?	10.4%	128.5%	?	7.08µM*	29.9%[10 µM]
COc1ccc(-c2cc3ccccc3n2CC(O)CN2CCCCC2)cc1 (stereo not drawn)	/	-33.2%[9.22 µM]	-1.6%	/	/	-11.4%[10 µM]
CCn1c(Cc2cccc3ccccc23)nnc1SCC(=O)Nc1nccs1	-16.0%	-10.0%	5.9%	-100.0*	0.1%	7.7%[10 µM]
NCCOC[C@H](N)C(=O)O	0.8%	/	0.6%[14.2 µM]	/	12.3%[13.5 µM]	-1.8%[10 µM]
COc1cc(OC)nc(-n2ncc(Br)c(Br)c2=O)n1	-0.9%	4.47µM*	10.9%	?	10µM*	/
CCNc1nc(NC(C)C)nc(N(n2cnnc2)S(=O)(=O)c2ccc(C)cc2)n1	-6.9%	8.4%	5.6%	83.4	2.24µM*	7.5%[10 µM]
CCOC(=O)/C(=C\c1cccc(O)c1)c1nc2sc(C)c(C)c2c(=O)[nH]1	7.94µM*	4.3%	0.9%	?	7.94µM*	-28.6%[10 µM]
C/C(CCC(=O)OC[C@@H]1O[C@H](C#Cc2ccccc2)C=C[C@@H]1Oc1ccc(C)cc1)=N/O[C@@H](C)c1cc(-c2c(C)cc(C)cc2C)no1	/	/	/	/	10.2%[13.5 µM]	-11.4%[10 µM]
COc1ccc(-c2nn(-c3ccccc3)cc2C(=O)NC(=S)NNC(=O)c2ccncc2)cc1	/	10µM*	5.8%	/	?	17.1%
COc1ccc(OC)c(N=c2oc3cc(O)ccc3cc2C(N)=O)c1	?	?	17.8µM*	5.3	?	-59.0%
CCOC(=O)CC(NC(=O)c1cc2cc(Cl)cc(Cl)c2oc1=O)c1cccc([N+](=O)[O-])c1 (stereo not drawn)	-12.8%	19.7%	1.3%	?	-2.8%	27.3%[10 µM]
CC(C)c1onc(C(=O)NCCc2ccccc2)c1[N+](=O)[O-]	/	-4.8%	11.5%	/	?	11.6%
CCOC(=O)c1sc(NC(=O)CSc2n[nH]c(-c3ccc(Cl)cc3Cl)n2)c(C#N)c1C	-12.2%	12.6µM*	18.6%	60.2	-11.0%	-66.2%
COc1cccc(OC)c1C(=O)Nc1nnc(-c2cccs2)s1	/	9.1%[9.22 µM]	7.6%	/	7.94µM*	9.9%[10 µM]
O=C(O)CCN=C1CCCc2ccccc2N1	-13.0%	-1.9%	-7.4%	7.6	31.6µM*	-29.2%

Screens (PubChem)
